PubChem BioAssay AID1347420 (Sanford-Burnham Center for Chemical Genomics, 2020)
“And” between values parts separate entries of the source, which are not always exact repeats. Equal entries are not always repeated. Among all 1,300 compounds or so, about 980 (75%) were called active. Roughly 4% stayed inconclusive and do not appear here. This is one part of the list. A number with no mark means an inactive call.

Molecular target: Sulfhydryl oxidase 1 (Homo sapiens) (UniProt O00391)
Test: QSOX1 enzyme inhibitors, primary screen, biochemical, HyperBlu H2O2 luminescence, HTS (AID 1347420); note: values above 100% were filed as inconclusive
Details: recombinant QSOX1, HyperBlu H2O2 luminescence, at 12.5 µM, stronger effect = higher value; active = any value above zero unless noted

Sequence of Sulfhydryl oxidase 1 (Homo sapiens) (O00391 whole entry, looked up): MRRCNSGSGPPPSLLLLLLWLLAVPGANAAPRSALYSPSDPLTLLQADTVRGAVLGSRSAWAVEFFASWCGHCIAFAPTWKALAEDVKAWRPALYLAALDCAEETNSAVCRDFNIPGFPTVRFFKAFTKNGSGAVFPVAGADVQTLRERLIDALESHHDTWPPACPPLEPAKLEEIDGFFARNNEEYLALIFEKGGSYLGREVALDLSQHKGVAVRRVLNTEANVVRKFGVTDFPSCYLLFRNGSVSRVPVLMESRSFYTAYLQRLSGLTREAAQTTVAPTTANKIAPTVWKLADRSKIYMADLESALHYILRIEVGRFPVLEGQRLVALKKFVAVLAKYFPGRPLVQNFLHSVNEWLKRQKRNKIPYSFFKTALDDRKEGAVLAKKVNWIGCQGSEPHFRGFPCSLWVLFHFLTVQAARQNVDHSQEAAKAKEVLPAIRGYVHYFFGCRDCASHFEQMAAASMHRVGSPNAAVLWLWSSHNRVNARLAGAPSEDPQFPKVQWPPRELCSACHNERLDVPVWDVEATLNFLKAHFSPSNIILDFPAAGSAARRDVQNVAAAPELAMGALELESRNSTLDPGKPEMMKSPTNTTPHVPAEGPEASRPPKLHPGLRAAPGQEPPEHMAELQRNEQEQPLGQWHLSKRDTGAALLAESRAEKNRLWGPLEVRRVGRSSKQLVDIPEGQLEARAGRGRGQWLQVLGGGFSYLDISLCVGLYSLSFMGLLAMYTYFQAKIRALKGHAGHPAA

Row | SMILES | inhibition
1 | COc1ccc(OC)c(C(O)C(C)N)c1 (stereo unspecified) | 10.6% [setting not given] (active)
2 | COC[C@H]1OC(=O)c2coc3c2[C@@]1(C)C1=C(C3=O)C2CCC(=O)[C@@]2(C)C[C@H]1OC(C)=O (stereo partly specified) | 49.7% (active)
3 | NC(=NCCC[C@H](N)C(=O)O)N[N+](=O)[O-] | 7.4% (active)
4 | NCC(CP(=O)(O)O)c1ccc(Cl)cc1 (stereo unspecified) | -10.6%
5 | CCCN1CCC[C@H](c2cccc(O)c2)C1 | 10.7% (active)
6 | CCCN(CCC)CCc1c[nH]c2ccc(C(N)=O)cc12 | -6.2% [setting not given]
7 | O=C(O)CCCc1ccc(N(CCCl)CCCl)cc1 | 18% [setting not given] (active)
8 | CC(C)[C@H]1CN[C@H](C(=O)O)[C@H]1CC(=O)O | 23.9% (active)
9 | N[C@@]1(C(=O)O)CC[C@@H](C(=O)O)C1 | 12.2% (active)
10 | Nc1ccncc1 | 22.3% [setting not given] (active)
11 | COc1cc(C(O)CN)ccc1O (stereo unspecified) | 20.7% (active)
12 | NN=C(N)N | 17.9% (active) and 6.7% (active)
13 | NC(CCCCCP(=O)(O)O)C(=O)O (stereo unspecified) | -4.7%
14 | CCN(CCCl)Cc1ccccc1Br | 18% (active)
15 | NCC1(CC(=O)O)CCCCC1 | 4.2% [setting not given] (active)
16 | CC(C)NP(=O)(NC(C)C)OP(=O)(NC(C)C)NC(C)C | -1.6%
17 | COc1ccc(C(CN(C)C)C2(O)CCCCC2)cc1 (stereo unspecified) | 7.4% (active)
18 | CCC1(C2=NCCN2)Cc2ccccc2O1 (stereo unspecified) | 0.3% (active)
19 | C#CCN[C@H](C)Cc1ccccc1 | 8.8% [setting not given] (active)
20 | c1ccc(C2CC2)c(OCC2=NCCN2)c1 | 21.8% (active)
21 | O=C(O)Cc1cnc[nH]1 | 5.5% (active)
22 | Cc1cccc(C)c1NC(=O)CN1CCCC1=O | 13.4% [setting not given] (active)
23 | CCCN(CCC)C1Cc2cc(OC)c(OC)cc2C1 | 3.2% (active)
24 | C=CCN1CC[C@]23c4c5ccc(O)c4O[C@H]2/C(=N/NC(=O)c2ccccc2)CC[C@@]3(O)[C@H]1C5 | 24.9% [setting not given] (active)
25 | CNCCc1ccc(O)c(O)c1 | 50.2% (active)
26 | CCCN(CCC)CCc1ccc(O)c(O)c1 | 56.8% (active)

Row | SMILES | inhibition
27 | NCCc1c[nH]c2ccc(C(N)=O)cc12 | 26.8% (active)
28 | NC(=O)COc1c(F)cc(SCCNS(=O)(=O)c2ccccc2)cc1F | -12.8%
29 | CCCN1CCC[C@@H](c2cccc(O)c2)C1 | 25.8% (active)
30 | COc1ccccc1N1CCNCC1 | -0.1% [setting not given]
31 | COC(=O)N1CCN(C(=O)Cc2ccc(Cl)c(Cl)c2)C(CN2CCCC2)C1 (stereo unspecified) | 13.5% (active)
32 | CCN1C[C@@]2(COC)C3[C@@H](OC)C4[C@@H]1C3([C@@H]1C[C@@]3(O)[C@H](OC(=O)c5ccccc5)[C@@H]1[C@]4(OC(C)=O)[C@@H](O)[C@@H]3OC)[C@H](OC)C[C@H]2O | 4.1% (active)
33 | NC(Cn1oc(=O)[nH]c1=O)C(=O)O (stereo unspecified) | -10.8%
34 | C/C=C(/C)C(=O)O[C@H]1C(C)=C2[C@H]([C@@H]1OC(=O)CCCCCCC)[C@@](C)(OC(C)=O)C[C@H](OC(=O)CCC)[C@@]1(O)[C@H]2OC(=O)[C@@]1(C)O | -2.4%
35 | CP(=O)(O)C1=CCNCC1 | -0.7%
36 | C[C@]12CCC3C(CC[C@H]4C[C@H](O)CC[C@]34C)C1CC[C@@H]2C(=O)CO (stereo partly specified) | 5.6% (active)
37 | CC(=O)OCC1=C(C(=O)O)N2C(=O)[C@@H](NC(=O)CCC[C@@H](N)C(=O)O)[C@H]2SC1 | -10.7%
38 | C=CCN1CC[C@]23CCCCC2[C@H]1Cc1ccc(O)cc13 (stereo partly specified) | 6% [setting not given] (active)
39 | CN1CC[C@@]2(C)c3cc(OC(=O)Nc4ccccc4)ccc3N(C)[C@@H]12 | 41.8% (active)
40 | O=C(CCCN1CCC2(CC1)C(=O)NCN2c1ccccc1)c1ccc(F)cc1 | 7.6% [setting not given] (active)
41 | CCCN1CC[C@@H]2c3cc(O)ccc3CC[C@@H]21 | 18.3% (active)
42 | Fc1ccc(C(OCCN2CCN(CCCc3ccccc3)CC2)c2ccc(F)cc2)cc1 | 14.6% (active)
43 | C=CCN1CC[C@]23c4c5ccc(O)c4O[C@@H]2/C(=N/N=C2\CC[C@@]4(O)C6Cc7ccc(O)c8c7[C@@]4(CCN6CC=C)[C@@H]2O8)CC[C@@]3(O)C1C5 | 29.2% (active)
44 | Oc1ccc2c3c1O[C@H]1c4oc5ccccc5c4C[C@@]4(O)C(C2)N(CC2CC2)CCC314 (stereo partly specified) | 18.4% [setting not given] (active)
45 | Cc1c(C(=O)c2cccc3ccccc23)c2cccc3c2n1[C@H](CN1CCOCC1)CO3 | -2.1% [setting not given]
46 | c1ccc2sc(C3(N4CCCCC4)CCCCC3)cc2c1 | -3%
47 | CCCN(CCC)[C@@H]1CCc2ccc(O)cc2C1 | 10.7% (active)
48 | Nc1ccc(CCN2CCN(c3cccc(C(F)(F)F)c3)CC2)cc1 | 27.1% (active)
49 | NC(=O)CN1CCCC1=O | 1% [setting not given] (active)
50 | CCCCCCCCCCCCCC(=O)O[C@@H]1[C@@H](C)[C@@]2(O)[C@@H](C=C(CO)C[C@@]3(O)C(=O)C(C)=C[C@@H]23)C2C(C)(C)[C@@]21OC(C)=O (stereo partly specified) | -11.5%
51 | C#CCOC(=O)C1=CCCN(C)C1 | 17.9% (active)
52 | c1ccc2c(c1)OCC(C1=NCCN1)O2 (stereo unspecified) | 3.2% (active)

Row | SMILES | inhibition
53 | C[C@]12Cc3cn4c(nc3C=C1CCC1C2CC[C@@]2(C)[C@H]1CC[C@@]2(O)C#N)nc1ccccc14 (stereo partly specified) | -42.5%
54 | CC12NC(Cc3ccccc31)c1ccccc12 (stereo unspecified) | 3.8% [setting not given] (active)
55 | Cc1c2ccncc2c(C)c2c1[nH]c1ccccc12 | 78.9% [setting not given] (active)
56 | CNc1ccc2oc(C[C@H]3O[C@@]4(CC[C@H]3C)O[C@H]([C@H](C)C(=O)c3ccc[nH]3)[C@H](C)C[C@H]4C)nc2c1C(=O)O | 30.5% [setting not given] (active)
57 | NNC(N)=O | 13% (active)
58 | CN1C(=O)CCS(=O)(=O)C1c1ccc(Cl)cc1 (stereo unspecified) | 18.9% (active)
59 | CN(N=O)c1ccc(O)c(O)c1 | 9% (active)
60 | c1ccc(C2(c3ccccc3)CC2C2=NCCN2)cc1 (stereo unspecified) | 6.4% (active)
61 | Cc1cc([C@@H]2CCCN2C)on1 | 9.3% (active)
62 | NC(=O)c1cc(N2CC2)c([N+](=O)[O-])cc1[N+](=O)[O-] | 15.2% (active)
63 | Cc1o[nH]c(=O)c1CC(N)C(=O)O (stereo unspecified) | 11.9% (active)
64 | c1ccc2c(N3CCNCC3)cccc2c1 | 3% (active)
65 | CC(C)NC(C)Cc1ccc(I)cc1 (stereo unspecified) | 19.1% [setting not given] (active)
66 | N[C@@H](CCl)C(=O)O | 8.8% (active)
67 | CCCn1c(C)c(C(=O)c2ccc3ccccc3c2)c2ccccc21 | -8.8% [setting not given]
68 | CNCC(O)c1ccc(O)cc1 (stereo unspecified) | 11.4% [setting not given] (active)
69 | N=C(N)c1ccc(CS(=O)(=O)F)cc1 | 7.2% (active)
70 | NCCc1c[nH]c2ccc(O)cc12 | 80.8% (active)
71 | CC[C@@]1(O)C(=O)OCc2c1cc1n(c2=O)Cc2cc3ccccc3nc2-1 | 17.6% [setting not given] (active)
72 | NC(CP(=O)(O)O)C(=O)O (stereo unspecified) | 2.2% (active)
73 | c1ccc(CCCN2CCN(CCOC(c3ccccc3)c3ccccc3)CC2)cc1 | -3%
74 | NC(Cc1ccc(N(CCCl)CCCl)cc1)C(=O)O (stereo unspecified) | 85.8% (active)
75 | CN1C[C@H](CNC(=O)OCc2ccccc2)C[C@@H]2c3cccc4c3c(cn4C)C[C@H]21 | 6.1% [setting not given] (active)
76 | CCCN1CCO[C@@H]2c3cc(O)ccc3OC[C@H]21 | 27.5% (active)
77 | COc1ccc2c(c1)c(CCN1CCOCC1)c(C)n2C(=O)c1cccc(Cl)c1Cl | -15.7%
78 | CC(C)(C)NCC(O)c1ccccc1Cl (stereo unspecified) | 6.8% (active)

Row | SMILES | inhibition
79 | O=C(O)c1cc[c]([Hg][Cl])cc1 | 1% (active)
80 | CN1CCc2cccc(Cl)c2CC1 | 1.7% (active)
81 | COC(=O)C1=CCCN(C)C1 | 0.6% [setting not given] (active)
82 | C[Se]C[C@H](N)C(=O)O | -0.1%
83 | C[C@@H](N)Cc1cnc[nH]1 | 21.1% (active)
84 | CC(N)c1cccc(Cl)c1Cl (stereo unspecified) | -1%
85 | CCCN(CCC)[C@@H]1CCc2cccc(O)c2C1 | 2.9% (active)
86 | CCCCCCC(C)(C)c1ccc([C@@H]2C[C@H](O)CC[C@H]2CCCO)c(O)c1 | 3.2% [setting not given] (active)
87 | CCCC(C)(COC(N)=O)COC(=O)NC(C)C (stereo unspecified) | -3.5% [setting not given]
88 | O=C(Cc1ccc(Cl)c(Cl)c1)N1CCCCC1CN1CCCC1 (stereo unspecified) | 2.1% (active)
89 | CC(N)Cc1c[nH]c2ccc(OCc3cccs3)cc12 (stereo unspecified) | -4.1% [setting not given]
90 | CCCn1c(=O)c2[nH]c(C3CCCC3)nc2n(CCCOC(=O)c2ccc(S(=O)(=O)F)cc2)c1=O | 10.4% (active)
91 | S=C(NC1CCCCC1)N1CCC(c2cnc[nH]2)CC1 | 4.8% (active)
92 | O=C1CCCN1CC#CCN1CCCC1 | 12.7% [setting not given] (active)
93 | COc1ccc2[nH]c3c(c2c1)CCNC3 | 40.5% (active)
94 | Cc1[nH]c2ccc(O)cc2c1CCN | 79.3% [setting not given] (active)
95 | CC[C@@H](C(N)=O)N1CCCC1=O | 12.2% [setting not given] (active)
96 | CC(O)(CS(=O)(=O)c1ccc(F)cc1)C(=O)Nc1ccc(C#N)c(C(F)(F)F)c1 (stereo unspecified) | 13.7% [setting not given] (active)
97 | OC1CCCCC1N1CCC(c2ccccc2)CC1 (stereo unspecified) | 6.2% [setting not given] (active)
98 | Ic1ccccc1CNC1C2CCN(CC2)C1C(c1ccccc1)c1ccccc1 (stereo unspecified) | 11% (active)
99 | O=C(N[C@H]1CN2CCC1CC2)c1ccc(Cl)cc1 | 8.6% (active)
100 | O=[N+]([O-])/C=C/c1ccc2c(c1)OCO2 | 19.2% (active)
101 | NC(=O)CI | -4.6%
